Assay results from PubChem BioAssay (NCI).
The panel holds about 83,000 compounds, 20% with a hit somewhere; the sample as a whole holds those more often.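 Note: values are percent growth. 100 is the growth of untreated cells, values between 100 and 0 indicate rising inhibition; between -100 and 0 indicates cell death.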 Unmarked numbers belong to inactive results. The source made the active and inactive calls. Rule for the calls: active = growth percent below 10; inactive = the rest.

Test system: HL-60(TB) leukemia
Experiment: NCI-60 one-dose screen, 48 h (100 = growth as untreated, 0 = no growth, -100 = all killed)
Conditions: 10 µM unless noted

SMILES	growth
COc1ccccc1NC(=O)n1c(=O)cc(C)c2ccc(O)cc21	105%
CCNc1nc2c(cnn2C)c(=O)[nH]1	94.3%
CN(C)c1ccc2[nH]c3c(C(N)=O)cc(=O)c(=O)c=3oc2c1	-2.19% (active)
O=C1C=CC(=O)c2c1nc1n2CCCC1	94.7%
O=S(=O)(OCCOS(=O)(=O)c1ccccc1)c1ccccc1	92.5%
CCNc1nc(N2CC(=O)Nc3cc(OC)ccc32)c2ccccc2n1	-4.51% (active)
COc1ccc(-c2[nH]ncc2/C=C/c2cc(C(F)(F)F)[nH]c(=O)n2)cc1	92%
COc1ccc2c(c1)c(-c1nc(-c3c[nH]c4ccncc34)cs1)cn2C	-61.5% (active)
Clc1cc(Cl)cc(-c2cnc3nonc3n2)c1	10.9%
Cc1nc(Cl)c2c(n1)N(C)c1ccc(Cl)cc1C(C)C2 (stereo not given)	72.2%
COc1ccc(CCN=Cc2ccc(Cl)cc2)cc1OC	86.6%
COc1c(C(=O)Nc2ccc(C)c(Br)c2)ccc2ccccc12	91.2%
CCOc1ccc(/C=C\C(=O)O)cc1	82.9%
COc1ccc(CCN2CC=Cn3c2nc2ccccc2c3=O)cc1	-8.02% (active)
C#C[C@@]1(O)[C@@H](CO)O[C@@H](n2cc(Cl)c3c(N)ncnc32)[C@@H]1O	-56.8% (active)
CC1(C)CC[C@]23CC[C@]4(C)[C@H](CC[C@@H]5[C@@]6(C)C/C(=C/c7cccnc7)C(=O)C(C)(C)[C@@H]6CC[C@]54C)[C@H]2[C@H]1OC3=O	-0.84% [100 µM] (active)
CCCCCCCCCCCC(=O)NCCC[N+](C)(C)CC(=O)[O-]	101%
O=C(Nc1ccc2c(c1)C(=O)c1ccccc1-2)c1ccccc1	101%
C=CCOC(=O)C1=C(C)NC(=O)NC1c1c(Cl)n(C)c2ccccc12 (stereo not given)	109%
NS(=O)(=O)c1ccc(-n2ncc3c(=O)[nH]c(CN4CCN(c5cc6c(cc5F)c(=O)c(C(=O)O)cn6C5CC5)CC4)nc32)cc1	98%

SMILES	growth
CC(C)(N)COS(=O)(=O)O	94.4%
CCOc1cc(/C=C/C(=O)C(C(=O)/C=C/c2ccc(OC(=O)CNc3nnc(C)s3)c(OCC)c2)C(=O)CNc2nnc(C)s2)ccc1OC(=O)CNc1nnc(C)s1	-46.4% (active)
C=C1C(=O)O[C@H]2[C@H]1CC/C(COC(=O)/C=C\C(=O)NCc1ccc(Cn3c(=O)sn(CCCI)c3=O)cc1)=C\CC[C@@]1(C)O[C@@H]21	-36.6% (active)
COc1ccc(OC)c(NC2=C(SCCc3ccccc3)C(=O)c3ccccc3C2=O)c1	93.4%
COc1ccc(C(=O)/C=C/c2c(C(F)(F)F)nc3sccn23)cc1OC	-35.6% (active)
CN(C)CCOc1nc2ccccc2c2c1-c1ccc(Cl)cc1C2=O	-27.2% (active)
CCCCCCCCCCCC1=NC(C)(C)CN1C(C)(C)CO	58.3%
CN(C)CCOC(=O)Nc1nc2ccc(Sc3ccccc3)cc2[nH]1	-6.29% (active)
COc1ccc(N2CCN(C(=O)c3sc4nc(C)c(Br)c(C)c4c3N)CC2)cc1	95.7%
Cc1ccc(Cc2cnc(NC(=O)c3ccc4noc(-c5ccccc5)c4c3)s2)cc1	97.7%
COc1ccc(-c2cnnn2-c2cc(OC)c3c(c2)OCO3)cc1	-32% (active)
O=C1Nc2ccccc2/C1=C/c1cccs1	107%
CCN(C(=O)CCl)C(C)(C)C(SSSC(c1ccc(Cl)cc1)C(C)(C)N(CC)C(=O)CCl)c1ccc(Cl)cc1 (stereo not given)	42.1%
O=C1OCC2=C1C(c1ccc(Cl)c(Cl)c1)c1cc3c(cc1N2CCO)OCCO3 (stereo not given)	-18.9% (active)
Nc1nc(Cl)cc(NCCCCNc2cc(Cl)nc(N)n2)n1	101%
COc1ccc(Cn2cc3c(c2-c2ccccc2)CCc2cnoc2-3)cc1OC	7.72% (active)
CC1(C)OC(=O)C(=Cc2cccc(Br)c2)C(=O)O1	83.4%
CCOC(Cc1c(N)[nH]c(=S)[nH]c1=O)OCC	90.3%
C#CCn1c(-c2cc(OC)c(OC)cc2Br)nc(-c2ccccc2)c1-c1ccccc1	24.5%
N[C@@H]1CCC[C@H]1NCCCCN1C(=O)c2cccc3cccc(c23)C1=O	91.1%
